# According to PubChem BioAssay AID1159580 (chemical genetic matrix, 2015):
# The campaign covered roughly 5,500 compounds. About 2,000 (36%) were called active. Not shown: some 18% with an inconclusive outcome. Some of the results follow. A number with no mark means an inactive call. Cut-off read from the data, not from the text of the source: active = normalized growth mostly below about 0.91 (no sharp cut-off); inconclusive = no clear call, values can overlap the other calls; inactive = mostly above about 0.92.
# Assay: chemical genetic growth profiling, strain panel (AID 1159580);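 note: tested at 20 µM; growth read once vehicle control cultures reached saturation at 30 °C; 1 = growth at the plate median or of vehicle wells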
# Conditions: growth OD
smiles,measurement,setting,value
CCCSc1ccc2nc(NC(=O)OC)[nH]c2c1,normalized growth,"S. cerevisiae deletion strains, locus YJR075W, strain HOC1, stronger effect = lower value",0.97
same,normalized growth,"S. cerevisiae deletion strains, locus YKL009W, strain mrt4, stronger effect = lower value",0.938
same,normalized growth,"S. cerevisiae deletion strains, locus YKL068W, stronger effect = lower value",0.972
same,normalized growth,"S. cerevisiae deletion strains, locus YKL085W, strain MDH1 (second series), stronger effect = lower value",0.986
same,normalized growth,"S. cerevisiae deletion strains, locus YKL085W, strain MDH1, stronger effect = lower value",0.986
same,normalized growth,"S. cerevisiae deletion strains, locus YKL160W, strain elf1, stronger effect = lower value",1.01
same,normalized growth,"S. cerevisiae deletion strains, locus YKL190W, strain CNB1, stronger effect = lower value",0.988
same,normalized growth,"S. cerevisiae deletion strains, locus YKR001C, strain vps1, stronger effect = lower value",0.882 (active)
same,normalized growth,"S. cerevisiae deletion strains, locus YKR026C, strain gcn3, stronger effect = lower value",1.01
same,normalized growth,"S. cerevisiae deletion strains, locus YKR091W, strain srl3, stronger effect = lower value",1.01
same,normalized growth,"S. cerevisiae deletion strains, locus YLL001W, strain dnm1, stronger effect = lower value",0.999
same,normalized growth,"S. cerevisiae deletion strains, locus YLL026W, stronger effect = lower value",1.01
same,normalized growth,"S. cerevisiae deletion strains, locus YLL041C, strain sdh2, stronger effect = lower value",1
same,normalized growth,"S. cerevisiae deletion strains, locus YLR027C, strain aat2, stronger effect = lower value",1
same,normalized growth,"S. cerevisiae deletion strains, locus YLR039C, strain RIC1, stronger effect = lower value",0.731
same,normalized growth,"S. cerevisiae deletion strains, locus YLR058C, strain SHM2, stronger effect = lower value",0.988
same,normalized growth,"S. cerevisiae deletion strains, locus YLR102C, strain apc9, stronger effect = lower value",0.973
same,normalized growth,"S. cerevisiae deletion strains, locus YLR113W, strain HOG1, stronger effect = lower value",0.979
same,normalized growth,"S. cerevisiae deletion strains, locus YLR221C, strain rsa3, stronger effect = lower value",1.01
same,normalized growth,"S. cerevisiae deletion strains, locus YLR258W, strain gsy2, stronger effect = lower value",1.01
same,normalized growth,"S. cerevisiae deletion strains, locus YLR262C, strain YPT6 (second series), stronger effect = lower value",0.874
same,normalized growth,"S. cerevisiae deletion strains, locus YLR262C, strain YPT6, stronger effect = lower value",0.732
same,normalized growth,"S. cerevisiae deletion strains, locus YLR268W, strain sec22, stronger effect = lower value",0.847 (active)
same,normalized growth,"S. cerevisiae deletion strains, locus YLR320W, strain mms22, stronger effect = lower value",1.01
same,normalized growth,"S. cerevisiae deletion strains, locus YLR330W, strain CHS5, stronger effect = lower value",0.982
same,normalized growth,"S. cerevisiae deletion strains, locus YLR342W, strain FKS1 (second series), stronger effect = lower value",1.01
same,normalized growth,"S. cerevisiae deletion strains, locus YLR342W, strain FKS1, stronger effect = lower value",1.02
same,normalized growth,"S. cerevisiae deletion strains, locus YLR357W, strain rsc2, stronger effect = lower value",0.975
same,normalized growth,"S. cerevisiae deletion strains, locus YLR370C, strain arc18, stronger effect = lower value",1
same,normalized growth,"S. cerevisiae deletion strains, locus YLR371W, strain rom2, stronger effect = lower value",0.967
same,normalized growth,"S. cerevisiae deletion strains, locus YLR384C, strain iki3, stronger effect = lower value",0.997
same,normalized growth,"S. cerevisiae deletion strains, locus YLR418C, strain cdc73, stronger effect = lower value",0.886
same,normalized growth,"S. cerevisiae deletion strains, locus YML016C, strain PPZ1, stronger effect = lower value",0.993
same,normalized growth,"S. cerevisiae deletion strains, locus YML032C, strain rad52, stronger effect = lower value",0.947
same,normalized growth,"S. cerevisiae deletion strains, locus YML120C, strain ndi1, stronger effect = lower value",1
same,normalized growth,"S. cerevisiae deletion strains, locus YML124C, strain tub3, stronger effect = lower value",0.202 (active)
same,normalized growth,"S. cerevisiae deletion strains, locus YMR058W, strain fet3, stronger effect = lower value",1.01
same,normalized growth,"S. cerevisiae deletion strains, locus YMR078C, strain ctf18, stronger effect = lower value",0.964
same,normalized growth,"S. cerevisiae deletion strains, locus YMR125W, strain sto1, stronger effect = lower value",1.02
same,normalized growth,"S. cerevisiae deletion strains, locus YMR129W, stronger effect = lower value",1.01
same,normalized growth,"S. cerevisiae deletion strains, locus YMR205C, strain PFK2, stronger effect = lower value",1.03
same,normalized growth,"S. cerevisiae deletion strains, locus YMR223W, strain ubp8, stronger effect = lower value",0.997
same,normalized growth,"S. cerevisiae deletion strains, locus YMR231W, strain pep5, stronger effect = lower value",1.03
same,normalized growth,"S. cerevisiae deletion strains, locus YMR263W, strain SAP30, stronger effect = lower value",0.941
same,normalized growth,"S. cerevisiae deletion strains, locus YMR307W, strain GAS1, stronger effect = lower value",1.19
same,normalized growth,"S. cerevisiae deletion strains, locus YNL067W, strain RPL9B, stronger effect = lower value",0.942
same,normalized growth,"S. cerevisiae deletion strains, locus YNL071W, strain lat1, stronger effect = lower value",1.02
same,normalized growth,"S. cerevisiae deletion strains, locus YNL128W, strain TEP1, stronger effect = lower value",0.989
same,normalized growth,"S. cerevisiae deletion strains, locus YNL153C, strain GIM3, stronger effect = lower value",0.0651 (active)
same,normalized growth,"S. cerevisiae deletion strains, locus YNL183C, strain NPR1, stronger effect = lower value",0.896
same,normalized growth,"S. cerevisiae deletion strains, locus YNL209W, strain ssb2, stronger effect = lower value",1
same,normalized growth,"S. cerevisiae deletion strains, locus YNL233W, strain BNI4, stronger effect = lower value",0.965
same,normalized growth,"S. cerevisiae deletion strains, locus YNL248C, strain rpa49, stronger effect = lower value",1
same,normalized growth,"S. cerevisiae deletion strains, locus YNL250W, strain rad50, stronger effect = lower value",0.999
same,normalized growth,"S. cerevisiae deletion strains, locus YNL271C, strain bni1, stronger effect = lower value",0.973
same,normalized growth,"S. cerevisiae deletion strains, locus YNL298W, strain CLA4, stronger effect = lower value",0.947
same,normalized growth,"S. cerevisiae deletion strains, locus YNL307C, strain MCK1, stronger effect = lower value",0.948
same,normalized growth,"S. cerevisiae deletion strains, locus YNL322C, strain KRE1 (second series), stronger effect = lower value",1.01
same,normalized growth,"S. cerevisiae deletion strains, locus YNL322C, strain KRE1, stronger effect = lower value",0.996
same,normalized growth,"S. cerevisiae deletion strains, locus YNR049C, strain mso1, stronger effect = lower value",1.01
same,normalized growth,"S. cerevisiae deletion strains, locus YNR052C, strain pop2, stronger effect = lower value",0.958
same,normalized growth,"S. cerevisiae deletion strains, locus YOL006C, strain TOP1, stronger effect = lower value",0.729
same,normalized growth,"S. cerevisiae deletion strains, locus YOL012C, strain htz1",0.603
same,normalized growth,"S. cerevisiae deletion strains, locus YOL147C, strain pex11, stronger effect = lower value",0.967
same,normalized growth,"S. cerevisiae deletion strains, locus YOR001W, strain rrp6, stronger effect = lower value",1.01
same,normalized growth,"S. cerevisiae deletion strains, locus YOR061W, strain CKA2, stronger effect = lower value",0.996
same,normalized growth,"S. cerevisiae deletion strains, locus YOR069W, strain VPS5, stronger effect = lower value",0.99
same,normalized growth,"S. cerevisiae deletion strains, locus YOR070C, strain gyp1, stronger effect = lower value",1.01
same,normalized growth,"S. cerevisiae deletion strains, locus YOR080W, strain dia2, stronger effect = lower value",1.02
same,normalized growth,"S. cerevisiae deletion strains, locus YOR083W, strain WHI5, stronger effect = lower value",1.01
same,normalized growth,"S. cerevisiae deletion strains, locus YOR106W, strain vam3, stronger effect = lower value",0.997
same,normalized growth,"S. cerevisiae deletion strains, locus YOR136W, strain idh2, stronger effect = lower value",0.996
same,normalized growth,"S. cerevisiae deletion strains, locus YOR144C, strain elg1, stronger effect = lower value",0.965
same,normalized growth,"S. cerevisiae deletion strains, locus YOR184W, strain ser1, stronger effect = lower value",0.893
same,normalized growth,"S. cerevisiae deletion strains, locus YOR231W, strain MKK1, stronger effect = lower value",0.941
same,normalized growth,"S. cerevisiae deletion strains, locus YOR265W, strain rbl2, stronger effect = lower value",1.02
same,normalized growth,"S. cerevisiae deletion strains, locus YOR270C, strain vph1, stronger effect = lower value",0.963
same,normalized growth,"S. cerevisiae deletion strains, locus YOR290C, strain snf2, stronger effect = lower value",0.98
same,normalized growth,"S. cerevisiae deletion strains, locus YOR316C, strain cot1, stronger effect = lower value",0.959
same,normalized growth,"S. cerevisiae deletion strains, locus YPL051W, strain arl3, stronger effect = lower value",0.998
same,normalized growth,"S. cerevisiae deletion strains, locus YPL055C, strain LGE1, stronger effect = lower value",0.945
same,normalized growth,"S. cerevisiae deletion strains, locus YPL078C, strain atp4, stronger effect = lower value",1.01
same,normalized growth,"S. cerevisiae deletion strains, locus YPL106C, strain sse1, stronger effect = lower value",1.04
same,normalized growth,"S. cerevisiae deletion strains, locus YPL240C, strain hsp82, stronger effect = lower value",1
same,normalized growth,"S. cerevisiae deletion strains, locus YPL241C, strain CIN2, stronger effect = lower value",0.0807 (active)
same,normalized growth,"S. cerevisiae deletion strains, locus YPL256C, strain CLN2, stronger effect = lower value",0.933
same,normalized growth,"S. cerevisiae deletion strains, locus YPR119W, strain clb2, stronger effect = lower value",0.963
same,normalized growth,"S. cerevisiae deletion strains, locus YPR141C, strain kar3, stronger effect = lower value",0.992
same,normalized growth,"S. cerevisiae deletion strains, locus YPR163C, strain tif3, stronger effect = lower value",0.904 (active)
same,normalized growth,"S. cerevisiae deletion strains, locus YPR167C, strain met16, stronger effect = lower value",0.954
same,normalized growth,"S. cerevisiae deletion strains, strain wtn01, stronger effect = lower value",0.916
same,normalized growth,"S. cerevisiae strains, strain wild type, stronger effect = lower value",1
